High-throughput results as filed in PubChem BioAssay.
Not all results are given here.
aSyn 5UTR act: Activators working through SNCA 5'UTR binding (MLPCN). hit rate 7.1% among 300,000. activity score, % (tested at 7.5 µM), hits read low. alpha-synuclein 5'UTR reporter, activators screen; in the data active = activity score below about -60%
* marks the source's active call; other numbers are inactive results.

SMILES | aSyn 5UTR act
Cc1cccc(OCCn2nnc3ccccc32)c1C | -179.9*
COc1cc(/C=C/c2ccc3cccc(O)c3n2)cc(Br)c1OC | -81.1*
COc1ccccc1/C=N/Nc1nccnc1Cl | -98.1*
O=C(O)C1CC=CCC1C(=O)Nc1ccc2c(c1)OCCO2 (configuration not stated) | -73.0*
N=c1scc(-c2ccccc2)n1/N=C/c1ccco1 | -220.3*
O=C1CCCC1C(=O)Nc1ccc2ccccc2c1 (configuration not stated) | -120.5*
CC(=O)OCc1nc2ccccc2s1 | -136.1*
COc1ccc(COc2cc(-c3cccc(OC)c3)nc3ccc(NC(=O)C(C)C)cc23)cc1 | -134.5*
O=C(CSc1nnc(-c2ccc(O)cc2)o1)N1CCOCC1 | -76.8*
CCc1sc(C(=O)Nc2ccc3c(c2)OCCO3)cc1Br | -192.6*
COc1cccc(NC(=S)N2CCC(c3ccc(C)cc3)C2)c1 (configuration not stated) | -66.3*
Cc1ccc(C(=O)Nc2ccc(N3CCN(C)CC3)nc2)cc1 | -63.4*
Cc1ccc(C(=O)OCC(=O)N2CCc3ccccc32)cc1 | -70.2*
CCOC(=O)C1CCN(C(=O)c2cc(COc3ccc(OC)c4ccccc34)on2)CC1 | -124.1*
O=C(Nc1cccc2ncccc12)c1ccc(-c2ccc(Br)cc2)o1 | -79.2*
CC(=O)Nc1ccc(-c2csc(Nc3cccc(C)n3)n2)cc1 | -181.7*
Oc1ccccc1C1=Nc2ncnn2C(c2ccccc2)C1 (configuration not stated) | -68.2*
C/C(=N\Nc1nc(-c2ccccc2)cs1)c1cccs1 | -279.8*
CN=c1sc(C(=O)Nc2cccc(Cl)c2)cc(=O)n1C | -139.7*
CC1=CC(C)=Nc2ccc(C)cc2N1 | -62.5*
Cc1cc(=O)oc2cc(NC(=O)c3ccc(OC(F)F)cc3)ccc12 | -124.4*
Fc1ccccc1CSc1nnc(-c2cccs2)o1 | -127.8*
O=C(Nc1ccc2c(c1)OCO2)Nc1ccc(Cl)cc1Cl | -111.6*
Cc1ccc(S(=O)(=O)N(C(=O)c2ccncc2)c2ccc(OC(=O)c3ccncc3)c3ccccc23)cc1 | -64.8*
CCN1CCN(c2ccc(NC(=O)c3ccc(F)cc3)cc2Cl)CC1 | -93.8*
SMILES | aSyn 5UTR act
CCc1nnc(NC(=O)c2ccc(-c3ccccc3F)o2)s1 | -65.0*
Cc1cc(=O)[nH]c(N/N=C/c2cc(C)n(-c3ccccc3)c2C)n1 | -63.4*
COc1ccc(/C=C2\SC(=S)N(CC3CCCO3)C2=O)cc1 (configuration not stated) | -89.2*
O=C(CCc1ccccc1)Nc1ccccc1[N+](=O)[O-] | -82.8*
O=C(Nc1ccc2[nH]c(=S)sc2c1)c1ccccc1 | -138.4*
COc1cccc(CNc2nc3ccccc3n2C)c1O | -93.7*
CCCN1CCN(c2ncnc3c2nnn3Cc2ccccc2)CC1 | -69.3*
CCCCCOc1ccc(Cl)cc1CN1CCOCC1 | -77.5*
CC(=O)NCCC1CCCCN1C(=O)c1cc(COc2cc(C)ccc2C)on1 (configuration not stated) | -144.1*
COc1cccc(C(=O)O/N=C(\N)c2ccc([N+](=O)[O-])cc2)c1OC | -208.0*
O=C(Nc1ccc(N2CCCC2)cc1)c1ccc(Cl)cc1Cl | -88.4*
O=S(=O)(Nc1ccc(F)cc1Cl)c1ccc(-c2cnc(C3CC3)o2)cc1 | 67.6
O=C(c1ccc(Cl)s1)N1CCc2ccccc21 | -195.2*
Cc1ccc(-n2nnnc2Sc2nc([N+](=O)[O-])nn2C)cc1 | -70.6*
O=C(Nc1ccc(Cl)c(Cl)c1)c1cccnc1 | -102.3*
CCCOc1ccc(-c2nnc(-c3ccco3)o2)cc1 | 64.7
O=C(O)[C@@H]1CCCC[C@@H]1C(=O)N1CCc2ccccc2C1CN1C(=O)c2ccccc2C1=O (some centres not stated) | 67.7
COc1cccc(C(=O)NC(=O)Nc2cc(C)on2)c1 | -93.8*
COc1ccc(-c2ccc3c(N)c(C(=O)c4cccc(OC)c4)sc3n2)cc1 | -71.2*
Cn1ccs/c1=N\C(=O)Nc1cccc(Cl)c1 | -153.5*
O=C(CCc1ccccc1)NC(c1cccs1)c1cc(Cl)c2cccnc2c1O (configuration not stated) | 88.2
Cc1ccccc1OCC(=O)OCC(=O)c1ccc(OCc2ccccc2)cc1 | -111.6*
O=Cc1[nH]c2ccccc2c1N(C(=O)CCl)c1ccc([N+](=O)[O-])cc1 | 84.2
CCOC(=O)C1(Cc2ccccc2Cl)CCN(C(=O)CN2CCOC2=O)CC1 | -144.6*
CN(C)c1ccc(-n2cc3c(=O)n(C)c(=O)n(C)c3c2)cc1 | -198.2*
SMILES | aSyn 5UTR act
Cc1c(NC(=O)Nc2ccc3c(c2)OCO3)cccc1[N+](=O)[O-] | -96.2*
Cc1ccc(C(=O)NCCc2ccncc2)cc1 | -113.8*
CC(C)(C)c1ccc(/C=C(\c2nc3ccccc3[nH]2)S(=O)(=O)c2ccccc2)cc1 | -77.7*
O=C(/C=C/c1ccc(-c2ccc(F)cc2)o1)N1CCCC1 | -127.2*
CCN(CC)c1ccc2cc(C(N)=O)c(=N)oc2c1 | -67.0*
O=C(N/N=C/c1cc([N+](=O)[O-])ccc1O)c1cccc2cc[nH]c12 | 68.0
Cn1c(NC(=S)Nc2ccccc2)nc2ccccc21 | -99.3*
CC(C)N1CCc2c(sc(NC(=S)NC(=O)c3ccccc3)c2C#N)C1 | -142.7*
Cc1nc2cc(Nc3nnc(-c4ccccc4)c4ccccc34)ccc2n1C | -109.6*
Cc1ccc2nc(NC(=O)COC(=O)c3ccccn3)sc2c1 | -108.7*
